According to the supplement of paper PMC8007513:
Where a name gives a salt, the structure may show the parent alone. ± gives the standard error. The whole screen tested about 1,300 compounds, of which about 130 (10%) showed an effect of 50% or more. This excerpt belongs to a sample that is enriched for strong results.

System: Trichoderma virens ATCC 9645
Test: growth yield (OD600) with compound + IPBC relative to untreated control; higher = less growth inhibition
Conditions: compound concentration: 100 uM, IPBC concentration: 200 ng/ml
Outline: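 Library compounds (100 μM final), with or without a co-applied biocide (200 ng ml^−1), were added to 100 μl aliquots of Trichoderma virens ATCC 9645 spores at 15,000 spores ml^−1 in potato dextrose broth. Cultures were grown at 30 °C in 96-well plates, and OD600 was measured at 40 h and 72 h. Each growth value is a mean of duplicate screens, expressed relative to the control with neither agent.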

In the case of `C[C@]12Cc3c[nH]nc3C[C@@H]1CC[C@@H]1[C@@H]2CC[C@@]2(C)[C@H]1CC[C@]2(C)O` [Stanozolol] + CCCCNC(=O)OCC#CI [3-iodo-2-propynyl butylcarbamate (IPBC)], the growth yield (40 h) is reported as 91.02 ± 0.16% and the growth yield (72 h) is reported as 95.9%.

In the case of `CC(C)(C)NCC(O)c1ccc(O)c(CO)c1` (stereo unspecified) [Salbutamol] + CCCCNC(=O)OCC#CI [3-iodo-2-propynyl butylcarbamate (IPBC)], the growth yield (40 h) is reported as 85.93 ± 0.16% and the growth yield (72 h) is reported as 93 ± 0.94%.

Work on `CC(C)(C)NC(=O)[C@H]1CC[C@H]2[C@@H]3CC[C@H]4NC(=O)C=C[C@]4(C)[C@H]3CC[C@]12C` [Finasteride] + CCCCNC(=O)OCC#CI [3-iodo-2-propynyl butylcarbamate (IPBC)] yielded a growth yield (40 h) of 84.2 ± 7.9% and a growth yield (72 h) of 87.5 ± 6.7%.

In the case of `Nc1ccc(/N=N/c2ccccc2)c(N)n1` [Phenazopyridine hydrochloride] + CCCCNC(=O)OCC#CI [3-iodo-2-propynyl butylcarbamate (IPBC)], the growth yield (40 h) is reported as 7.15 ± 0.48% and the growth yield (72 h) is reported as 13.5 ± 1.8%.

`C#C[C@]1(O)CC[C@H]2[C@@H]3CCc4cc(OC)ccc4[C@H]3CC[C@@]21C` [Ethynylestradiol 3-methyl ether] + CCCCNC(=O)OCC#CI [3-iodo-2-propynyl butylcarbamate (IPBC)] gave a growth yield (40 h) of 87 ± 16% and a growth yield (72 h) of 88.9 ± 12%.

Work on `Cc1c(N(C)CS(=O)(=O)O)c(=O)n(-c2ccccc2)n1C` [Dipyrone] + CCCCNC(=O)OCC#CI [3-iodo-2-propynyl butylcarbamate (IPBC)] yielded a growth yield (40 h) of 92.4 ± 6.7% and a growth yield (72 h) of 87.9 ± 5.2%.

Work on `CN[C@@H]1C[C@@H](c2ccc(Cl)c(Cl)c2)c2ccccc21` [Indatraline hydrochloride] + CCCCNC(=O)OCC#CI [3-iodo-2-propynyl butylcarbamate (IPBC)] yielded a growth yield (40 h) of 29.4 ± 4.9% and a growth yield (72 h) of 79.5 ± 1.7%.

`CCn1cc(C(=O)O)c(=O)c2cc(F)c(N3CCNCC3)nc21` [Enoxacin] + CCCCNC(=O)OCC#CI [3-iodo-2-propynyl butylcarbamate (IPBC)] gave a growth yield (40 h) of 83.9 ± 1.6% and a growth yield (72 h) of 87 ± 1.5%.

`CCCCC(CC)CN1CN(CC(CC)CCCC)CC(C)(N)C1` (stereo unspecified) [Hexetidine] + CCCCNC(=O)OCC#CI [3-iodo-2-propynyl butylcarbamate (IPBC)] gave a growth yield (40 h) of 28.6 ± 8.6% and a growth yield (72 h) of 91.1 ± 1.8%.

With `CC(=C(CCO)SSCC1CCCO1)N(C=O)Cc1cnc(C)nc1N` (stereo in doubt) [Fursultiamine Hydrochloride] + CCCCNC(=O)OCC#CI [3-iodo-2-propynyl butylcarbamate (IPBC)] the growth yield (40 h) was 104 ± 4.3% and the growth yield (72 h) was 102 ± 3.2%.

`OCc1cc(C(O)CNCCCCCCOCCCCc2ccccc2)ccc1O` (stereo unspecified) [Salmeterol] + CCCCNC(=O)OCC#CI [3-iodo-2-propynyl butylcarbamate (IPBC)] gave a growth yield (40 h) of 34.9 ± 1.6% and a growth yield (72 h) of 75.1 ± 3.4%.

Work on `Cc1cccc(C)c1NC1=NCCCS1` [Xylazine] + CCCCNC(=O)OCC#CI [3-iodo-2-propynyl butylcarbamate (IPBC)] yielded a growth yield (40 h) of 84.3 ± 4.3% and a growth yield (72 h) of 88.8 ± 2.8%.

Molecule `CCN1CC(CCN2CCOCC2)C(c2ccccc2)(c2ccccc2)C1=O` (stereo unspecified) [Doxapram hydrochloride] + CCCCNC(=O)OCC#CI [3-iodo-2-propynyl butylcarbamate (IPBC)] has a growth yield (40 h) of 88.6 ± 1.3% and a growth yield (72 h) of 91.14 ± 0.32%.

`COc1ccnc(C[S+]([O-])c2nc3cc(OC(F)F)ccc3[nH]2)c1OC` (stereo unspecified) [Pantoprazole sodium] + CCCCNC(=O)OCC#CI [3-iodo-2-propynyl butylcarbamate (IPBC)] showed a growth yield (40 h) of 73.5 ± 2.4% and a growth yield (72 h) of 98.9 ± 0.94%.

In the case of `CCCCS(=O)(=O)N[C@@H](Cc1ccc(OCCCCC2CCNCC2)cc1)C(=O)O` [Tirofiban hydrochloride] + CCCCNC(=O)OCC#CI [3-iodo-2-propynyl butylcarbamate (IPBC)], the growth yield (40 h) is reported as 85.5 ± 1.9% and the growth yield (72 h) is reported as 91.3 ± 0.94%.

In the case of `CO/N=C(\C(=O)N[C@@H]1C(=O)N2C(C(=O)O)=C(COC(N)=O)CS[C@H]12)c1ccco1` [Cefuroxime sodium salt] + CCCCNC(=O)OCC#CI [3-iodo-2-propynyl butylcarbamate (IPBC)], the growth yield (40 h) is reported as 92.13 ± 0.64% and the growth yield (72 h) is reported as 92.2 ± 2%.

For `Oc1c(Cl)cc(Cl)c2cccnc12` [Chloroxine] + CCCCNC(=O)OCC#CI [3-iodo-2-propynyl butylcarbamate (IPBC)], the growth yield (40 h) was 1.27 ± 0.95% and the growth yield (72 h) was 1.89 ± 0.21%.

`CC(C(=O)O)c1ccc2c(c1)Cc1cccnc1O2` (stereo unspecified) [Pranoprofen] + CCCCNC(=O)OCC#CI [3-iodo-2-propynyl butylcarbamate (IPBC)] was tested, and the growth yield (40 h) was 92 ± 8.7% and the growth yield (72 h) was 90.6 ± 3.8%.

For `CC(C)(CO)C(O)C(=O)NCCCO` (stereo unspecified) [Panthenol (D)] + CCCCNC(=O)OCC#CI [3-iodo-2-propynyl butylcarbamate (IPBC)], the growth yield (40 h) was 87.2 ± 0.48% and the growth yield (72 h) was 90.09 ± 0.52%.

`Cc1cn([C@H]2C=C[C@@H](CO)O2)c(=O)[nH]c1=O` [Stavudine] + CCCCNC(=O)OCC#CI [3-iodo-2-propynyl butylcarbamate (IPBC)] showed a growth yield (40 h) of 98.5 ± 15% and a growth yield (72 h) of 97.6 ± 9.5%.

`CN[C@H]1CC[C@@H](c2ccc(Cl)c(Cl)c2)c2ccccc21` [Sertraline] + CCCCNC(=O)OCC#CI [3-iodo-2-propynyl butylcarbamate (IPBC)] gave a growth yield (40 h) of 30.8 ± 4.1% and a growth yield (72 h) of 82.5 ± 2%.

Work on `CNS(=O)(=O)Cc1ccc2[nH]cc(CCN(C)C)c2c1` [Sumatriptan succinate] + CCCCNC(=O)OCC#CI [3-iodo-2-propynyl butylcarbamate (IPBC)] yielded a growth yield (40 h) of 92 ± 11% and a growth yield (72 h) of 91.3 ± 7.7%.

`CC(C)(C)NC[C@H](O)c1ccc(O)c(CO)c1` [Levalbuterol hydrochloride] + CCCCNC(=O)OCC#CI [3-iodo-2-propynyl butylcarbamate (IPBC)] was tested, and the growth yield (40 h) was 86.2 ± 2.4% and the growth yield (72 h) was 90.3 ± 2.6%.

`CC[C@H]1OC(=O)[C@H](C)[C@@H](O[C@H]2C[C@@](C)(OC)[C@@H](O)[C@H](C)O2)[C@H](C)[C@@H](O[C@@H]2O[C@H](C)C[C@H](N(C)C)[C@H]2O)[C@](C)(O)C[C@@H](C)C(=O)[C@H](C)[C@@H](O)[C@]1(C)O` [Erythromycin] + CCCCNC(=O)OCC#CI [3-iodo-2-propynyl butylcarbamate (IPBC)] showed a growth yield (40 h) of 45.3 ± 0.79% and a growth yield (72 h) of 50.8 ± 0.84%.

For `CC[C@H]1OC(=O)[C@H](C)[C@@H](O[C@H]2C[C@@](C)(OC)[C@@H](O)[C@H](C)O2)[C@H](C)[C@@H](O[C@@H]2O[C@H](C)C[C@H](N(C)C)[C@H]2O)[C@](C)(OC)C[C@@H](C)C(=O)[C@H](C)[C@@H](O)[C@]1(C)O` [Clarithromycin] + CCCCNC(=O)OCC#CI [3-iodo-2-propynyl butylcarbamate (IPBC)], the growth yield (40 h) was 91.65 ± 0.79% and the growth yield (72 h) was 92.1%.

`Nc1c2ccccc2nc2ccccc12` [Aminacrine] + CCCCNC(=O)OCC#CI [3-iodo-2-propynyl butylcarbamate (IPBC)] gave a growth yield (40 h) of 85.5 ± 5.4% and a growth yield (72 h) of 96.3 ± 3.4%.

With `COc1cc([C@@H]2c3cc4c(cc3[C@H](O)[C@H]3COC(=O)[C@H]23)OCO4)cc(OC)c1OC` [Podophyllotoxin] + CCCCNC(=O)OCC#CI [3-iodo-2-propynyl butylcarbamate (IPBC)] the growth yield (40 h) was 104 ± 6.3% and the growth yield (72 h) was 102 ± 4.5%.

Work on `CN(C)CCN(Cc1ccccc1)c1ccccn1` [Tripelennamine hydrochloride] + CCCCNC(=O)OCC#CI [3-iodo-2-propynyl butylcarbamate (IPBC)] yielded a growth yield (40 h) of 95 ± 3.5% and a growth yield (72 h) of 95.2 ± 1.9%.

Molecule `CO[C@@]1(NC(=O)C(C(=O)O)c2ccc(O)cc2)C(=O)N2C(C(=O)O)=C(CSc3nnnn3C)CO[C@@H]21` (stereo partly specified) [Moxalactam disodium salt] + CCCCNC(=O)OCC#CI [3-iodo-2-propynyl butylcarbamate (IPBC)] has a growth yield (40 h) of 97.1 ± 14% and a growth yield (72 h) of 96 ± 7.7%.

`C1N2CN3CN1CN(C2)C3` [Methenamine] + CCCCNC(=O)OCC#CI [3-iodo-2-propynyl butylcarbamate (IPBC)] showed a growth yield (40 h) of 89 ± 1.3% and a growth yield (72 h) of 93.13 ± 0.84%.

In the case of `CN(C)CCCSC(=N)N` [Dimaprit dihydrochloride] + CCCCNC(=O)OCC#CI [3-iodo-2-propynyl butylcarbamate (IPBC)], the growth yield (40 h) is reported as 93.9 ± 6.5% and the growth yield (72 h) is reported as 95.8 ± 4.3%.

For `CCOC1O[C@H]([C@@H](COCc2ccccc2)OCc2ccccc2)[C@H](OCc2ccccc2)[C@H]1O` (stereo partly specified) [Tribenoside] + CCCCNC(=O)OCC#CI [3-iodo-2-propynyl butylcarbamate (IPBC)], the growth yield (40 h) was 75.4 ± 2.1% and the growth yield (72 h) was 88.1 ± 1.1%.

`Oc1c(I)cc(Cl)c2cccnc12` [Clioquinol] + CCCCNC(=O)OCC#CI [3-iodo-2-propynyl butylcarbamate (IPBC)] gave a growth yield (40 h) of 11.4% and a growth yield (72 h) of 5.66 ± 0.21%.

In the case of `Nc1ncn(C2OC(CO)C(O)C2O)c(=O)n1` (stereo unspecified) [Azacytidine-5] + CCCCNC(=O)OCC#CI [3-iodo-2-propynyl butylcarbamate (IPBC)], the growth yield (40 h) is reported as 67.2 ± 3% and the growth yield (72 h) is reported as 91.9 ± 1.1%.

Work on `Cc1ccc(-c2ncc(Cl)cc2-c2ccc(S(C)(=O)=O)cc2)cn1` [Etoricoxib] + CCCCNC(=O)OCC#CI [3-iodo-2-propynyl butylcarbamate (IPBC)] yielded a growth yield (40 h) of 88.79 ± 0.48% and a growth yield (72 h) of 91.14 ± 0.73%.

Work on `Cc1c(O)c(=O)n(-c2ccccc2)n1C` [Antipyrine, 4-hydroxy] + CCCCNC(=O)OCC#CI [3-iodo-2-propynyl butylcarbamate (IPBC)] yielded a growth yield (40 h) of 91.5 ± 2.2% and a growth yield (72 h) of 92.2 ± 1.4%.

Work on `CC(=O)OC1CN2CCC1CC2` (stereo unspecified) [Aceclidine Hydrochloride] + CCCCNC(=O)OCC#CI [3-iodo-2-propynyl butylcarbamate (IPBC)] yielded a growth yield (40 h) of 80.85 ± 0.79% and a growth yield (72 h) of 86.84 ± 0.21%.

`CC[C@H]1OC(=O)[C@H](C)[C@@H](O[C@H]2C[C@@](C)(OC)[C@@H](O)[C@H](C)O2)[C@H](C)[C@@H](O[C@@H]2O[C@H](C)C[C@H](N(C)C)[C@H]2O)[C@](C)(O)C[C@@H](C)CN(C)[C@H](C)[C@@H](O)[C@]1(C)O` [Azithromycin] + CCCCNC(=O)OCC#CI [3-iodo-2-propynyl butylcarbamate (IPBC)] gave a growth yield (40 h) of 108.7 ± 0.95% and a growth yield (72 h) of 106 ± 0.32%.
